Laboratory results: PubChem BioAssay AID1159580 (chemical genetic matrix, 2015)
About 2,000 (36%) of roughly 5,500 compounds were called active. Another 18% or so got no clear call; they are omitted. Cut-off read from the data, not from the text of the source: active = normalized growth mostly below about 0.91 (no sharp cut-off); inconclusive = no clear call, values can overlap the other calls; inactive = mostly above about 0.92. Some of the results follow.

Assay: chemical genetic growth profiling, strain panel (AID 1159580);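 note: tested at 20 µM; growth read once vehicle control cultures reached saturation at 30 °C; 1 = growth at the plate median or of vehicle wells; lower values mean less growth of the strain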
Conditions: growth OD

Measured: normalized growth

CC(C)=CCC/C(C)=C/CO
inactive: S. cerevisiae deletion strains, locus YJR075W, strain HOC1, active compounds read low 1.01 | S. cerevisiae deletion strains, locus YKL009W, strain mrt4, active compounds read low 0.918 | S. cerevisiae deletion strains, locus YKL068W, active compounds read low 0.993 | S. cerevisiae deletion strains, locus YKL085W, strain MDH1 (second series), active compounds read low 0.98 | S. cerevisiae deletion strains, locus YKL085W, strain MDH1, active compounds read low 0.98 | S. cerevisiae deletion strains, locus YKL160W, strain elf1, active compounds read low 1.01 | S. cerevisiae deletion strains, locus YKL190W, strain CNB1, active compounds read low 1.01 | S. cerevisiae deletion strains, locus YKR001C, strain vps1, active compounds read low 0.99 | S. cerevisiae deletion strains, locus YKR026C, strain gcn3, active compounds read low 0.985 | S. cerevisiae deletion strains, locus YKR091W, strain srl3, active compounds read low 0.986 | S. cerevisiae deletion strains, locus YLL001W, strain dnm1, active compounds read low 0.994 | S. cerevisiae deletion strains, locus YLL026W, active compounds read low 0.998 | S. cerevisiae deletion strains, locus YLL041C, strain sdh2, active compounds read low 0.98 | S. cerevisiae deletion strains, locus YLR027C, strain aat2, active compounds read low 0.996 | S. cerevisiae deletion strains, locus YLR039C, strain RIC1, active compounds read low 1.01 | S. cerevisiae deletion strains, locus YLR058C, strain SHM2, active compounds read low 1.01 | S. cerevisiae deletion strains, locus YLR102C, strain apc9, active compounds read low 0.991 | S. cerevisiae deletion strains, locus YLR113W, strain HOG1, active compounds read low 0.984 | S. cerevisiae deletion strains, locus YLR221C, strain rsa3, active compounds read low 0.947 | S. cerevisiae deletion strains, locus YLR258W, strain gsy2, active compounds read low 1 | S. cerevisiae deletion strains, locus YLR262C, strain YPT6 (second series), active compounds read low 0.978 | S. cerevisiae deletion strains, locus YLR262C, strain YPT6, active compounds read low 1.03 | S. cerevisiae deletion strains, locus YLR268W, strain sec22, active compounds read low 0.966 | S. cerevisiae deletion strains, locus YLR320W, strain mms22, active compounds read low 0.96 | S. cerevisiae deletion strains, locus YLR330W, strain CHS5, active compounds read low 1.01 | S. cerevisiae deletion strains, locus YLR342W, strain FKS1 (second series), active compounds read low 1.04 | S. cerevisiae deletion strains, locus YLR342W, strain FKS1, active compounds read low 0.974 | S. cerevisiae deletion strains, locus YLR357W, strain rsc2, active compounds read low 0.986 | S. cerevisiae deletion strains, locus YLR370C, strain arc18, active compounds read low 0.983 | S. cerevisiae deletion strains, locus YLR371W, strain rom2, active compounds read low 0.985 | S. cerevisiae deletion strains, locus YLR384C, strain iki3, active compounds read low 0.981 | S. cerevisiae deletion strains, locus YLR418C, strain cdc73, active compounds read low 0.975 | S. cerevisiae deletion strains, locus YML016C, strain PPZ1, active compounds read low 1.02 | S. cerevisiae deletion strains, locus YML032C, strain rad52, active compounds read low 0.991 | S. cerevisiae deletion strains, locus YML120C, strain ndi1, active compounds read low 1.01 | S. cerevisiae deletion strains, locus YML124C, strain tub3, active compounds read low 0.991 | S. cerevisiae deletion strains, locus YMR058W, strain fet3, active compounds read low 0.972 | S. cerevisiae deletion strains, locus YMR078C, strain ctf18, active compounds read low 0.98 | S. cerevisiae deletion strains, locus YMR125W, strain sto1, active compounds read low 1.01 | S. cerevisiae deletion strains, locus YMR129W, active compounds read low 0.994 | S. cerevisiae deletion strains, locus YMR205C, strain PFK2, active compounds read low 1.01 | S. cerevisiae deletion strains, locus YMR223W, strain ubp8, active compounds read low 1.01 | S. cerevisiae deletion strains, locus YMR231W, strain pep5, active compounds read low 0.983 | S. cerevisiae deletion strains, locus YMR263W, strain SAP30, active compounds read low 1.02 | S. cerevisiae deletion strains, locus YMR307W, strain GAS1, active compounds read low 1.01 | S. cerevisiae deletion strains, locus YNL067W, strain RPL9B, active compounds read low 1.01 | S. cerevisiae deletion strains, locus YNL071W, strain lat1, active compounds read low 0.988 | S. cerevisiae deletion strains, locus YNL128W, strain TEP1, active compounds read low 1.01 | S. cerevisiae deletion strains, locus YNL153C, strain GIM3, active compounds read low 0.998 | S. cerevisiae deletion strains, locus YNL183C, strain NPR1, active compounds read low 0.991 | S. cerevisiae deletion strains, locus YNL209W, strain ssb2, active compounds read low 0.99 | S. cerevisiae deletion strains, locus YNL233W, strain BNI4, active compounds read low 1.01 | S. cerevisiae deletion strains, locus YNL248C, strain rpa49, active compounds read low 0.969 | S. cerevisiae deletion strains, locus YNL250W, strain rad50, active compounds read low 0.992 | S. cerevisiae deletion strains, locus YNL271C, strain bni1, active compounds read low 0.975 | S. cerevisiae deletion strains, locus YNL298W, strain CLA4, active compounds read low 0.991 | S. cerevisiae deletion strains, locus YNL307C, strain MCK1, active compounds read low 1 | S. cerevisiae deletion strains, locus YNL322C, strain KRE1 (second series), active compounds read low 0.984 | S. cerevisiae deletion strains, locus YNL322C, strain KRE1, active compounds read low 1.01 | S. cerevisiae deletion strains, locus YNR049C, strain mso1, active compounds read low 0.984 | S. cerevisiae deletion strains, locus YNR052C, strain pop2, active compounds read low 0.987 | S. cerevisiae deletion strains, locus YOL006C, strain TOP1, active compounds read low 0.999 | S. cerevisiae deletion strains, locus YOL012C, strain htz1 0.813 | S. cerevisiae deletion strains, locus YOL147C, strain pex11, active compounds read low 0.996 | S. cerevisiae deletion strains, locus YOR001W, strain rrp6, active compounds read low 0.923 | S. cerevisiae deletion strains, locus YOR061W, strain CKA2, active compounds read low 1.02 | S. cerevisiae deletion strains, locus YOR069W, strain VPS5, active compounds read low 1.01 | S. cerevisiae deletion strains, locus YOR070C, strain gyp1, active compounds read low 0.987 | S. cerevisiae deletion strains, locus YOR080W, strain dia2, active compounds read low 0.987 | S. cerevisiae deletion strains, locus YOR083W, strain WHI5, active compounds read low 1.02 | S. cerevisiae deletion strains, locus YOR106W, strain vam3, active compounds read low 1.02 | S. cerevisiae deletion strains, locus YOR136W, strain idh2, active compounds read low 0.994 | S. cerevisiae deletion strains, locus YOR144C, strain elg1, active compounds read low 0.994 | S. cerevisiae deletion strains, locus YOR184W, strain ser1, active compounds read low 0.949 | S. cerevisiae deletion strains, locus YOR231W, strain MKK1, active compounds read low 0.983 | S. cerevisiae deletion strains, locus YOR265W, strain rbl2, active compounds read low 0.989 | S. cerevisiae deletion strains, locus YOR270C, strain vph1, active compounds read low 0.953 | S. cerevisiae deletion strains, locus YOR290C, strain snf2, active compounds read low 1 | S. cerevisiae deletion strains, locus YOR316C, strain cot1, active compounds read low 0.992 | S. cerevisiae deletion strains, locus YPL051W, strain arl3, active compounds read low 0.996 | S. cerevisiae deletion strains, locus YPL055C, strain LGE1, active compounds read low 1.04 | S. cerevisiae deletion strains, locus YPL078C, strain atp4, active compounds read low 1.01 | S. cerevisiae deletion strains, locus YPL106C, strain sse1, active compounds read low 0.977 | S. cerevisiae deletion strains, locus YPL240C, strain hsp82, active compounds read low 0.99 | S. cerevisiae deletion strains, locus YPL241C, strain CIN2, active compounds read low 1 | S. cerevisiae deletion strains, locus YPL256C, strain CLN2, active compounds read low 1.05 | S. cerevisiae deletion strains, locus YPR119W, strain clb2, active compounds read low 0.991 | S. cerevisiae deletion strains, locus YPR141C, strain kar3, active compounds read low 0.991 | S. cerevisiae deletion strains, locus YPR163C, strain tif3, active compounds read low 0.987 | S. cerevisiae deletion strains, locus YPR167C, strain met16, active compounds read low 0.995 | S. cerevisiae deletion strains, strain wtn01, active compounds read low 0.987 | S. cerevisiae strains, strain wild type, active compounds read low 1.02
